Drawing on PubChem BioAssay AID651558 (National Center for Advancing Translational Sciences (NCATS), 2012), this text covers Potency for 99 molecules.

Hit rate of the full screen: of about 1,200 compounds, about 480 (40%) were called active. About 29% were inconclusive and are not listed. Calls follow the shape of the dose curve; as a rule, active = well fitted inhibition curve with a large enough effect; inconclusive = small, poorly fitted or top-dose-only effect; inactive = no such curve, though single readings can be large or run the other way. The list shows a part of the results.
Potency is read from the fitted curve at half-maximal effect.

This experiment can be described thus: qHTS Assay to Find Inhibitors of Chronic Active B-Cell Receptor Signaling: Hit Validation in Primary Screen. Also: nearly all actives have a fitted effect of over 75% in size. The conditions noted are these: ABC-DLBCL IkB-luc/CBR ratio luminescence, 4 h; series mostly up to 46.1 µM. The essentials: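 TMD8 ABC-DLBCL cells carrying doxycycline-inducible IkBa-green luciferase fusion and free red luciferase, 0.5% FBS, dosed 46 uM–3 nM with doxycycline for 4 h at 37C. Green/red luminescence ratio normalized to basal and 10 uM MG-132.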
Background: In qHTS, concentration-response curves come from the screen itself.
Regarding `CCCN1C(=O)C(=O)c2cc(Cl)ccc21`, the Potency is 18.4 µM (active).

Take `COc1ccc(-c2csc(C3=C(O)CN(CCCN4CCCC4=O)C3=N)n2)cc1OC`: the Potency was 18.4 µM (active).

In the case of `CN(C)NC(=S)NC(=O)C12CC3CC(CC(C3)C1)C2`, the Potency entry is “inactive”.

Take `COC(=O)c1ccc(Oc2cc(C)nc(-n3nc(C)cc3C)n2)cc1`: the Potency is 3.26 µM (active).

As to `Nc1nc(Cl)nc2c1ncn2[C@@H]1O[C@H](CO)[C@@H](O)[C@H]1O`, the Potency was 0.92 µM (active).

Regarding `COc1cc(/C=C\C(=O)OCn2nnc3ccccc3c2=O)cc(OC)c1OC`, the Potency result was “inactive”.

`FC(F)(F)c1nnc2ccc(Cl)nn12`: the Potency result is “inactive”.

On to `CCOc1ccc2[nH]c(C(=O)N/N=C/c3ccc(OC)cc3)cc2c1`, for which the Potency was 2.91 µM (active).

For the molecule `Cc1ccc(C)c(NS(=O)(=O)c2ccc(-c3cnc(C4CC4)o3)cc2)c1`, the Potency was 1.03 µM (active).

On to `Oc1ccccc1/C=N/Nc1ccnc(SCc2ccccc2)n1`, for which the Potency entry is “inactive”.

In the case of `O=[N+]([O-])c1cc(F)c2cccnc2c1O`, the Potency entry was “inactive”.

As for `O=S1(=O)N=C(Nc2nc3c(s2)CCCC3)c2ccccc21`, the Potency was 7.31 µM (active).

For `O=C(COc1ccccc1-c1ccccc1)N/N=C/c1cccc2ccccc12`, the Potency is 2.06 µM (active).

Regarding `COc1ccc(S(=O)(=O)Nc2cc3c(C(C)=O)c(C)oc3c3ccccc23)cc1`, the Potency is 2.06 µM (active).

As to `CC1=CC(C)(C)N(S(=O)(=O)c2ccc(C)cc2)c2ccccc21`, the Potency is 14.6 µM (active).

`Cc1cc(C)cc(NS(=O)(=O)c2ccc(-c3cnc(C4CC4)o3)cc2)c1`: the Potency was 2.06 µM (active).

In the case of `N#C/C(=C\c1cn(Cc2ccc(F)cc2)c2ccccc12)C(=O)NCc1ccco1`, the Potency result is “inactive”.

Turning to `COC(=O)c1[nH]c2c(c1C)C(=O)CC(c1ccccc1)C2` (centres undefined), the Potency is 1.3 µM (active).

`CCOc1ccc(S(=O)(=O)Nc2ccc3oc(C)c(C(=O)OCCOC)c3c2)cc1`: the Potency was 8.2 µM (active).

For `O=C(CSc1nnnn1-c1ccccc1)Nc1nsc(-c2ccc(Cl)cc2)n1`, the Potency result was “inactive”.

For the molecule `COc1ccc(C(=O)c2ccc(N(C)C)cc2)c2ccccc12`, the Potency was 3.26 µM (active).

In the case of `COc1cc2c(cc1OC)-c1cc(Nc3ccccc3C)nc(=O)n1CC2`, the Potency result is “inactive”.

Turning to `CC1=Nc2cc(C(=O)NC3CCCC3)ccc2Sc2ccc(Cl)cc21`, the Potency is 2.59 µM (active).

Regarding `COc1cc(/C=C/c2ccc3cccc(O)c3n2)cc(Br)c1OC`, the Potency is 20.6 µM (active).

Turning to `Cc1ccc(CCC(=O)Nc2ncc(Cc3cc(Cl)ccc3Cl)s2)o1`, the Potency is 1.3 µM (active).

For `CCOc1ccc2nc(NS(=O)(=O)Cc3ccccc3)sc2c1`, the Potency result was “inactive”.

As to `COc1cccc(-c2nnc(Nc3nc4c(F)cccc4s3)o2)c1`, the Potency is 0.326 µM (active).

For the molecule `COC(=O)Nc1nc2ccc(Sc3ccccc3)cc2[nH]1`, the Potency entry is “inactive”.

`COc1cc(/C=C/c2ccc3cccc(O)c3n2)c(Br)cc1O`: the Potency is 18.4 µM (active).

As for `COc1ccc(C(=O)N/N=C/c2ccccc2OC(=O)c2ccccc2)cc1`, the Potency was 0.651 µM (active).

Regarding `CCN(CC)c1ccc(/C=N/N=C(N)N)c(O)c1`, the Potency is 10.3 µM (active).

Regarding `Cc1ccc(CCC(=O)Nc2ncc(Cc3cccc(Cl)c3Cl)s2)o1`, the Potency is 0.231 µM (active).

With `COc1ccc(/C=N\NC(=O)c2ccccc2F)cc1COc1ccc(F)cc1F`, the Potency is 3.26 µM (active).

Turning to `CCn1c(SCC(=O)c2ccc(Cl)cc2)nnc1C(C)C`, the Potency result is “inactive”.

`COc1ccccc1N1CCN(C(=O)c2cc(=O)c3cc(C)cc(C)c3o2)CC1`: the Potency was 1.03 µM (active).

As for `CCOc1ccc(N(CC(=O)Nc2ccccc2C)S(=O)(=O)c2c(C)noc2C)cc1`, the Potency is 14.6 µM (active).

Turning to `CC(=O)c1ccc2c(c1)CC(C)C(=O)N2C` (centres undefined), the Potency result is “inactive”.

Regarding `CN(CC(=O)Nc1ccccc1C(F)(F)F)C(=O)c1ccccc1Sc1ccccc1C#N`, the Potency result is “inactive”.

On to `COc1cc(-c2noc(C)c2-c2ccc(N(C)C)nc2)cc(OC)c1OC`, for which the Potency is 2.31 µM (active).

Regarding `O=C(N/N=C/c1cccs1)c1cc(-c2ccncc2)nc2ccccc12`, the Potency was 2.59 µM (active).

On to `C=CCn1c(O)c(N=NC(=S)Nc2ccccc2F)c2cc(S(=O)(=O)N3CCOCC3)ccc21`, for which the Potency result was “inactive”.

With `Cc1noc(C)c1COc1cccc(C(=O)OCC(=O)N2CC(=O)Nc3ccccc32)c1`, the Potency was 20.6 µM (active).

Take `O=C(CSc1cc(Cl)ccc1Cl)Nc1ccc(N2CCOCC2)cc1`: the Potency entry was “inactive”.

Take `Cc1ccc(Nc2nc(-c3c(C)nc4ccccn34)cs2)cc1`: the Potency was 0.259 µM (active).

As to `O=C(Oc1c(CN2CCOCC2)cc(Cl)c2cccnc12)c1cccs1`, the Potency entry is “inactive”.

Turning to `Cc1ccc2nc(NC(=O)c3ccccn3)sc2c1`, the Potency is 1.16 µM (active).

In the case of `Cc1cccc(N(C)S(=O)(=O)c2ccc(-c3cnc(C4CC4)o3)cc2)c1`, the Potency is 1.84 µM (active).

Turning to `CCOC(=O)C(C)Oc1cccc2c(=O)n(CC(=O)NCc3ccco3)ccc12` (centres undefined), the Potency is 18.4 µM (active).

For `COc1ccc(/C=C/C(=O)c2cc(Br)ccc2OC(=O)c2ccco2)cc1OC`, the Potency is 5.8 µM (active).

On to `CCCC(=O)Nc1ncnc2c1ncn2[C@@H]1O[C@@H]2COP(=O)(O)O[C@H]2[C@H]1OC(=O)CCC`, for which the Potency entry was “inactive”.

Regarding `CCN(c1cccc(C)c1)S(=O)(=O)c1ccc(-c2cc(C)no2)s1`, the Potency is 16.4 µM (active).

Regarding `O=C(Cc1n[nH]c(=O)c2ccccc12)OCC(=O)c1ccc2c(c1)OCCO2`, the Potency was 20.6 µM (active).

For `N#CC1=C2SCC(O)(c3ccccc3)N2C(=O)CC1c1ccccc1` (centres undefined), the Potency was 18.4 µM (active).

On to `COc1ccc(COC(=O)c2cc([N+](=O)[O-])ccc2N2CCOCC2)cc1F`, for which the Potency was 0.092 µM (active).

As to `COc1ccc(OCC(O)CN2CCN(c3ccccc3)CC2)cc1` (centres undefined), the Potency entry is “inactive”.

For `Cc1cccc(OCCN2C(=O)C(=O)c3cc(C)ccc32)c1`, the Potency was 23.1 µM (active).

Consider `COc1cc(C(=O)N2CCN(c3cc(Cl)ccc3Cl)CC2)cc(OC)c1OC`, for which the Potency is 1.16 µM (active).

As for `Oc1cccc(/C=N/Nc2ccc(Cl)nn2)c1O`, the Potency was 14.6 µM (active).

Take `S=C(Nc1ccccc1)Nc1nccs1`: the Potency entry was “inactive”.

With `COc1cc(C(=O)NC2CCN(Cc3nnnn3Cc3ccc(F)cc3)CC2)cc(OC)c1OC`, the Potency entry was “inactive”.

As for `CCc1cc2c(=O)[nH]c(-c3ccccn3)nc2s1`, the Potency is 14.6 µM (active).

With `CC(C)COc1ccc(C(=O)Nc2cc(S(=O)(=O)N3CCOCC3)ccc2N2CCCC2)cc1`, the Potency entry was “inactive”.

As for `O=C(Oc1ccc(Cl)c2cccnc12)C12CC3CC(CC(C3)C1)C2`, the Potency entry was “inactive”.

Consider `Cc1ccsc1/C=N/NC(=O)c1cc(-c2ccncc2)nc2ccccc12`, for which the Potency is 1.64 µM (active).

For the molecule `N#Cc1ccccc1NC(=O)c1cccc(COc2ccc(Cl)cc2Cl)c1`, the Potency result is “inactive”.

With `COc1ccc(S(N)(=O)=O)cc1C(=O)OCCCOC(=O)c1cc(S(N)(=O)=O)ccc1OC`, the Potency result is “inactive”.

As to `Cc1noc(C)c1CSc1ccc2ccccc2n1`, the Potency entry is “inactive”.

`O=c1cnnc(N/N=C/C2CC=CCC2)[nH]1` (centres undefined): the Potency entry is “inactive”.

Regarding `CCOc1ccccc1NC(=O)Cn1nnc(C(=O)NCc2cccs2)c1N`, the Potency was 2.59 µM (active).

For the molecule `COC(=O)c1cc(C(=O)N2CCN(c3cccc(Cl)c3)CC2)cc([N+](=O)[O-])c1`, the Potency is 5.8 µM (active).

For the molecule `CCC(=O)Nc1nonc1-c1nc2ccccc2n1Cc1cccc2ccccc12`, the Potency is 2.91 µM (active).

In the case of `COc1ccc(-c2noc(CSc3nc(N)c(-c4ccccc4)c(=O)[nH]3)n2)cc1`, the Potency was 8.2 µM (active).

With `COc1ccc(-c2nn(-c3ccccc3)cc2C(=O)NC(=S)NNC(=O)c2ccncc2)cc1`, the Potency entry is “inactive”.

On to `O=C(/C=C/c1cccc(Cl)c1)c1nc2ccccc2[nH]1`, for which the Potency was 20.6 µM (active).

Turning to `CCOc1cc(/C=C(/C#N)C(=O)Nc2ccc(O)cc2)cc(Br)c1O`, the Potency is 2.06 µM (active).

For the molecule `CCOC(=O)Cc1csc(NC(=S)NC(=O)c2ccccc2)n1`, the Potency entry is “inactive”.

As to `CCOCCOC(=O)c1[nH]c2c(c1C)C(=O)CC(c1ccccc1)C2` (centres undefined), the Potency was 1.64 µM (active).

`N#CC1=C(N)OC2=C(CCc3ccccc32)C1c1ccccc1` (centres undefined): the Potency is 2.59 µM (active).

For `O=C(Oc1c(CN2CCOCC2)cc(Cl)c2cccnc12)c1ccccc1F`, the Potency result is “inactive”.

With `COc1ccc(C(=O)NN(C)c2nc(C(F)(F)F)nc3ccccc23)cc1`, the Potency was 0.291 µM (active).

For the molecule `C=CCNC(=S)N/N=C/c1ccc(C(C)(C)C)cc1`, the Potency result is “inactive”.

For the molecule `COc1cc(C(=O)NNC(=O)C2CC=CCC2C(=O)O)cc(OC)c1OC` (centres undefined), the Potency result was “inactive”.

Take `COc1ccc(-c2nn(C)c(=O)c3ccccc23)cc1CNS(C)(=O)=O`: the Potency entry is “inactive”.

For `O=C(CSc1cccc[n+]1[O-])c1ccccc1Br`, the Potency entry is “inactive”.

As to `NCCNC(=O)Cc1cccc(NC(=O)Cc2ccc(Nc3ncnc4c3ncn4[C@@H]3O[C@H](CO)[C@@H](O)[C@H]3O)cc2)c1`, the Potency was 1.46 µM (active).

In the case of `CC[C@]1(O)CC2CN(CCc3c([nH]c4ccccc34)[C@@](C(=O)OC)(c3cc4c(cc3OC)N(C=O)[C@H]3[C@@](O)(C(=O)OC)[C@H](OC(C)=O)[C@]5(CC)C=CCN6CC[C@]43[C@@H]65)C2)C1` (some centres undefined), the Potency was 0.0517 µM (active).

Take `CC(=O)c1ccc(Oc2cc(C)nc(-n3nc(C)cc3C)n2)cc1`: the Potency was 7.31 µM (active).

On to `CCN(CC)S(=O)(=O)c1ccc(N2CCOCC2)c(NC(=O)c2c3c(nc4ccccc24)CCC3)c1`, for which the Potency result was “inactive”.

For the molecule `O=C(COc1ccc(C(=O)c2ccccc2)cc1)NCc1ccc(F)cc1`, the Potency was 4.61 µM (active).

`ClC(Cl)(Cl)c1nc2ccccc2n2nncc12`: the Potency is 18.4 µM (active).

Regarding `O=c1cc(-c2ccccc2)[nH]c2ccccc12`, the Potency is 11.6 µM (active).

`O=C(/C=C\c1ccccc1)Oc1cccc2cccnc12`: the Potency result is “inactive”.

With `OC[C@H]1O[C@@H](n2cnc3c(Nc4ccccc4)ncnc32)[C@H](O)[C@@H]1O`, the Potency was 7.31 µM (active).

`CC[C@]12c3[nH]c4cc(CCC(=O)N(C)C)ccc4c3CCN1C(=O)[C@@H](CC(=O)NCCc1ccccn1)C[C@@H]2C(=O)N1CCN(C(=O)C2CC2)CC1`: the Potency entry was “inactive”.

Turning to `Cc1cccc(C)c1NC(=O)CNC(=O)CNC(=O)Cc1cccc2ccccc12`, the Potency entry was “inactive”.

For the molecule `COc1ccc(C)cc1NS(=O)(=O)c1ccc(-c2cnc(C3CC3)o2)cc1`, the Potency is 0.92 µM (active).

In the case of `CCOC(=O)N1CCC(NC(=O)c2ccc3c(c2)N=C(C)c2c(C)ccc(C)c2S3)CC1`, the Potency is 6.51 µM (active).

For the molecule `COc1ccccc1CNC(=O)CSc1ccc(C)cc1`, the Potency entry was “inactive”.

Consider `CCc1ccc(N2CC(C(=O)OCC(=O)Nc3ccccc3C)CC2=O)cc1` (centres undefined), for which the Potency result was “inactive”.
